Test results as given in ChEMBL document CHEMBL3988442, “University of Dundee, Small-Polar-MMV Screening Library” (2021).
In all, about 38,000 compounds went through this assay and about 1,200 (3.2%) showed an effect of 50% or more. The median lay at about -58%. The full list was thinned out, with strong results kept by preference.

tested on: Plasmodium falciparum; experiment: Calibr Malaria Delayed Death Assay SOP; format: functional, organism-based; parameters: scale not given: in the data most compounds retested in dose-response had high values; conditions: concentration 4.99e-06 (unit not given; other assays of the set use mol/L)

Row | Structure (SMILES) | Percent Effect [%]
1 | Cc1ccc(CN(CCCO)Cc2nc3ccccc3[nH]2)s1 | -85.6
2 | N#Cc1cccc(CN2CC[C@@H]3CN(c4ncccn4)CCO[C@@H]3C2)c1.O=C(O)C(F)(F)F | -75.88
3 | COc1ccc(CN2C[C@@H](CN(C)C)[C@@H](CO)C2)c(Cl)c1OC | -21.55
4 | CCN(CC1CCCN(CCc2cccc(OC)c2)C1)C(=O)CO (stereo not drawn) | 28.13
5 | O=C(C1CCC1)N1CCCC(c2cccc(-n3ccnc3)n2)C1 (stereo not drawn) | -55.02
6 | O=c1[nH]c(NC2CCCC2)nc2nccc(-c3ccco3)c12 | 71.56
7 | COc1ncccc1CN1CCC2(CC1)CN(c1ccccn1)CCO2.O=C(O)C(F)(F)F.O=C(O)C(F)(F)F.O=C(O)C(F)(F)F | 55.38
8 | NS(=O)(=O)c1ccc(NCc2ccccc2F)cc1C(F)(F)F | -7.015
9 | Cc1cc(=O)n2nc(Oc3cc(Cl)cc(Cl)c3)sc2n1 | -6.381
10 | COc1ccc(CN(C)Cc2cccc(C#N)c2)c(OC)c1 | 25.49
11 | CCC(c1ccncc1)N(C)S(C)(=O)=O (stereo not drawn) | -63.43
12 | O=C(NCc1ccccn1)[C@H]1COC[C@H]2CN(CC3CC3)C[C@H]21.O=C(O)C(F)(F)F.O=C(O)C(F)(F)F | -42.42
13 | CC(NC1CCN(CCS(C)(=O)=O)CC1)c1ccc(Cl)cc1 (stereo not drawn) | 56.47
14 | Fc1ccc(CN2Cc3nccn3CC(CN3CCOCC3)C2)cc1.O=C(O)C(F)(F)F.O=C(O)C(F)(F)F (stereo not drawn) | -18.4
15 | COCCS(=O)(=O)NC(C)c1ccccc1Cl (stereo not drawn) | -65.19
16 | CC(C)(C(=O)NCC(N)=O)c1ccccc1F | -66.81
17 | Clc1ccc(C2(NCc3noc(C4CC4)n3)CCC2)cc1 | 11.94
18 | CN1CCCCc2c1nc1c(c2N)CCCC1 | 64.21
19 | CC(C)c1nc(N2CC(N3CCCCC3C)C2)c2cnn(C)c2n1 (stereo not drawn) | -59.85
20 | CCc1nc(C2CCCN2CC(=O)Nc2cc(C)nn2C)no1 (stereo not drawn) | -146.1

Row | Structure (SMILES) | Percent Effect [%]
21 | Fc1cccc(-n2ccc(CN3CCCCC3Cn3cncn3)n2)c1 (stereo not drawn) | -49.02
22 | Cc1cccc(NC(=O)CN2C(=O)CC(C)(C)c3ccccc32)n1 | -54.59
23 | Cc1ccccc1C(=O)N1CCO[C@H]2[C@H](OCCN(C)C)CC[C@@H]21.O=C(O)C(F)(F)F | -35.41
24 | CN(C)CCN(Cc1ccc(Cl)cc1)C(=O)c1ccn(C)c(=O)c1 | -75.96
25 | Cc1cc(NC(=O)CN(c2ccccc2)C(C)C)on1 | -10.54
26 | CN(C)C(=O)CN1CCC2(CC1)COc1ccccc1S(=O)(=O)N(C)C2.O=C(O)C(F)(F)F | -44.68
27 | CC1(C)CC(N(Cc2ccncc2)Cc2cccnc2)CC(C)(C)N1.O=C(O)CC(O)(CC(=O)O)C(=O)O | 22.16
28 | CC(Cn1cncn1)NCCN1CCc2ccccc21 (stereo not drawn) | -79.84
29 | CNC(=O)[C@@H]1C[C@@H]2CCN(Cc3ccoc3)C[C@H]2O1 | -25.74
30 | Cn1cnnc1C1CCCN1C(=O)Nc1cccc(OC(F)F)c1 (stereo not drawn) | -73.45
31 | c1ccc(-c2noc(CCCN3CCCC3Cn3cccn3)n2)cc1 (stereo not drawn) | 29.02
32 | COc1cccc(CNCc2cccc(Cl)c2)c1O | 84.59
33 | CN(Cc1ccsc1)C(=O)CNC(=O)N1CCc2ccccc2C1 | -30.75
34 | Cc1noc(Cl)c1CCC(=O)N1CCN(c2cnccn2)CC1 | -135.5
35 | Cc1ccc(N(C)C2CCN(C(=O)CCc3ccco3)CC2)nn1 | -48.98
36 | CCCC1CCCN(Cc2csc(-c3cnn(C)c3)n2)CC1 (stereo not drawn) | 52.75
37 | CC(C)[C@@H](N)C(=O)NCc1cccnc1N1CCc2ccccc2C1 | 28.21
38 | CC(=O)Nc1ccc(CNCC(O)c2ccccc2)cc1 (stereo not drawn) | 6.789
39 | Cc1cccc(CN2CC[C@@H]3[C@@H](CO[C@H]3CNc3ncccn3)C2)n1.O=C(O)C(F)(F)F.O=C(O)C(F)(F)F.O=C(O)C(F)(F)F | -54.04
40 | Cc1cnc(C(=O)N2CC[C@@H]3CN(c4ncccn4)CCO[C@@H]3C2)cn1 | -80.08

Row | Structure (SMILES) | Percent Effect [%]
41 | CC(C)NC(=O)[C@@H]1C[C@H]2NCC[C@H]2O1.Cl | -114.2
42 | CC(C)CC(NC(=O)c1ccco1)c1nnc2ccccn12 (stereo not drawn) | -178.4
43 | CN1CCN(c2ccc(NC(=O)c3cccs3)c(C(F)(F)F)c2)CC1 | 73.25
44 | O=C(O)C(F)(F)F.c1ccc(CN2CCC3(CC2)CC(Nc2nccs2)CO3)nc1 (stereo not drawn) | 73.68
45 | C=Cn1ncc(CN2C[C@@H]3C[C@@H](O)CN3C[C@H]2Cc2ccccc2)c1C | 32.93
46 | O=C(c1ccoc1)N1CC[C@H]2C[C@@H](c3nnc(C4CC4)o3)O[C@@H]2C1 | -57.61
47 | c1cnnc(N2CCCC2CNc2ncnc3ccsc23)c1 (stereo not drawn) | -78.5
48 | CS(=O)(=O)N1CCC2(CCN(C(=O)c3cccnc3)CC2)C1.O=C(O)C(F)(F)F | -35.24
49 | CN(Cc1noc2c1CCCC2)C(=O)Nc1cccc(S(N)(=O)=O)c1 | -16.52
50 | Cc1nc(-c2cccc(C(=O)O)c2)c[nH]1 | -344.9
51 | Cc1noc(C)c1CN1CC[C@H]2OCC[C@@]2(C(=O)N2CCOCC2)C1.O=C(O)C(F)(F)F | -52.8
52 | CSc1ccc2c(C)cc(N[C@@H](C)CO)nc2c1 | 13.21
53 | Cc1nc(CNC(=O)NC2CCN(c3ncccn3)CC2)cs1 | -218.9
54 | O=C(NC1CCCN(CCCc2ccccc2)C1)c1ccncc1 (stereo not drawn) | -32.27
55 | Cc1cc(CN2CCN(C(=O)C(C(C)C)n3cncn3)CC2)no1 (stereo not drawn) | -20.49
56 | COc1cc(CNC(C)Cn2cccn2)cc2c1OCO2.Cl (stereo not drawn) | -35.84
57 | O=C(O)C(F)(F)F.O=C(O)C(F)(F)F.c1ccc(CN2CCC3(CC2)CN(c2ccccn2)CCO3)nc1 | -71.36
58 | Cc1ccc(CN(C)Cc2ncc(C(C)(C)C)o2)o1 | -58.81
